# BioA inh = inhibitors of Mycobacterium tuberculosis BioA enzyme. inhibition, % at 9.99 µM. purified M. tuberculosis BioA enzyme, plate reader. 360,000 tested, 0.096% active. AID 602481; in the data active means inhibition above about 40%; inconclusive means no clear call, values can overlap the other calls
# Yp Topo-I inh = Y. pestis Topo-I inhibition via cleavage products. Y. pestis Topo-I cleavage product accumulation, plate reader. activity, % at 10 µM. 360,000 tested, 0.064% active. AID 504884; in the data active means activity above about 50%, passing the limit was not always enough; inconclusive means no clear call, values can overlap the other calls
# PrP UTR inh = inhibition of PrP 5' UTR reporter expression. 340,000 tested, 0.35% active. AID 488862. inhibition, % (test concentration not listed). cell-based PrP 5' UTR mRNA reporter, plate reader; in the data active means inhibition above about 52%; further: 0 = median of the neutral control wells
# TcdB GH inh = inhibitors of Clostridioides difficile toxin B glycohydrolase | 350,000 tested, 0.24% active | inhibition, % at 9.99 µM | TcdB glycohydrolase enzymatic assay, plate reader | P18177; in the data active means inhibition above about 10%
# Target sequence (P18177 whole entry, looked up): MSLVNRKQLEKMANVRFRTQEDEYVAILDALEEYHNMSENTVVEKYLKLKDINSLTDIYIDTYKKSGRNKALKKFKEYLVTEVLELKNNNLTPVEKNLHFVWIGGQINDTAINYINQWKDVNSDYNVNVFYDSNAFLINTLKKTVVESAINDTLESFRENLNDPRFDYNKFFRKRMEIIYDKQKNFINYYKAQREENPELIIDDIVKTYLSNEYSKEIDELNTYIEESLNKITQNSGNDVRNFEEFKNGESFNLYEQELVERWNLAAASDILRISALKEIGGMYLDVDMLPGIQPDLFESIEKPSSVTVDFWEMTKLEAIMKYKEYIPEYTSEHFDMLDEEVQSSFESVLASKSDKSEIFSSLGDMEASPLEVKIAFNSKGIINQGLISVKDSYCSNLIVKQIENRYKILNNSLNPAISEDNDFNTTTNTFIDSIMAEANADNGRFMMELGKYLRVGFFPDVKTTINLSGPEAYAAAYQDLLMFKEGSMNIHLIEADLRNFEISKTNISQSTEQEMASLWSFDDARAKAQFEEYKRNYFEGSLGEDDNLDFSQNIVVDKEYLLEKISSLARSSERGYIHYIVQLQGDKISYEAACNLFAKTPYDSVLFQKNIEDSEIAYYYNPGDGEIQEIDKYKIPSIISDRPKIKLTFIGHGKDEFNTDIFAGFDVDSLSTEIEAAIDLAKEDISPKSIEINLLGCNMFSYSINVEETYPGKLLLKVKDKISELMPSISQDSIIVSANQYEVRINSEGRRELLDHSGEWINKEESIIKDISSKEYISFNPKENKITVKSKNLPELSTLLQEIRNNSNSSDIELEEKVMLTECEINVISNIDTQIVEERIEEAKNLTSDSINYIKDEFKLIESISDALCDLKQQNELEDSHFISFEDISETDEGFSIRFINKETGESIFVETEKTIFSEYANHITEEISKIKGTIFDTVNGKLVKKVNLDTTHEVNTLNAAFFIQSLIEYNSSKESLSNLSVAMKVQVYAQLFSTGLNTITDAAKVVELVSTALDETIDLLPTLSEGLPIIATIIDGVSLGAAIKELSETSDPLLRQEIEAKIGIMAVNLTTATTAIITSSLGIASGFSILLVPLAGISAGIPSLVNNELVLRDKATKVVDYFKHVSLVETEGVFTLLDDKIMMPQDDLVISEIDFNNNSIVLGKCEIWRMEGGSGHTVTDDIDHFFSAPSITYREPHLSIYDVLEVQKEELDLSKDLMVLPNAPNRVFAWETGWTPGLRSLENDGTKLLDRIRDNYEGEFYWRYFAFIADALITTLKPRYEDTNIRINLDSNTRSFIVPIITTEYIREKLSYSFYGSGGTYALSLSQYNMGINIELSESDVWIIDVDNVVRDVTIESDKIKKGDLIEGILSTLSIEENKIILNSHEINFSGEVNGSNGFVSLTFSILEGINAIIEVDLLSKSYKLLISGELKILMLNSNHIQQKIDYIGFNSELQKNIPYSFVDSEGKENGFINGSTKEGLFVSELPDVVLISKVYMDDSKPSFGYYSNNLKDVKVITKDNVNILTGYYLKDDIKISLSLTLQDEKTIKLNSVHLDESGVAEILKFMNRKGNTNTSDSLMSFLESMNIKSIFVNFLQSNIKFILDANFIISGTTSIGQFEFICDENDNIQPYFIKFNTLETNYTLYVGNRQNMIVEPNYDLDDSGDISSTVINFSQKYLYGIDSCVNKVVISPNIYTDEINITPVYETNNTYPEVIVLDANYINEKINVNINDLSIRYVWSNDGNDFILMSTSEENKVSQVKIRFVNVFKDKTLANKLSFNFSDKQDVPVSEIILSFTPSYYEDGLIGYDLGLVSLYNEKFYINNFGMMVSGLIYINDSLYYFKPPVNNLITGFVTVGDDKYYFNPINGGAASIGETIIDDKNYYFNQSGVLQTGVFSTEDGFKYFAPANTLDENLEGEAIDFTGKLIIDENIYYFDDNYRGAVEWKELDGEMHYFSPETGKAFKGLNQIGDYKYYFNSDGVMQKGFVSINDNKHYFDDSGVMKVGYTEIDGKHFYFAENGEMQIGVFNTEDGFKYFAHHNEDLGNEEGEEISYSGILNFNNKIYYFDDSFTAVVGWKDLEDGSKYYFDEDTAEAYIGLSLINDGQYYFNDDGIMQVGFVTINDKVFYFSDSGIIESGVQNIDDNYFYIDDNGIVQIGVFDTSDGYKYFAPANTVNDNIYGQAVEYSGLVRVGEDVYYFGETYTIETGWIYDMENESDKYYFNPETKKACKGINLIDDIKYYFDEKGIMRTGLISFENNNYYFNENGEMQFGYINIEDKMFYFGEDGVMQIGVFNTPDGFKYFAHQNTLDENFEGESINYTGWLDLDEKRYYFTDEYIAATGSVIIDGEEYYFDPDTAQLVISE
# FadD28 FP inh = inhibitors of Mycobacterium tuberculosis FadD28 bisubstrate binding | FadD28 bisubstrate probe binding, fluorescence polarization | inhibition, % at 12.5 µM | 360,000 tested, 0.22% active | AID 588549; in the data active means inhibition above about 8.5%, passing the limit was not always enough; inconclusive means no clear call, values can overlap the other calls
# PfHsp40 rescue = restores yeast growth despite PfHsp40 toxicity. S. cerevisiae expressing PfHsp40, growth rescue, ATP luminescence. 340,000 tested, 0.68% active. growth rescue, % at 12.5 µM; in the data active means growth rescue above about 28%, passing the limit was not always enough; inconclusive means no clear call, values can overlap the other calls;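 further: yeast W303a lacking pdr1 and pdr3 grown in galactose medium; growth measured after three days at 30 °C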
# * = called active by the depositor; ? = inconclusive; nt = no result given; ! = not confirmed by another sample. A selection: hits, their analogues and other compounds. The true share with any hit is near 1.2%.
SMILES,BioA inh,Yp Topo-I inh,PrP UTR inh,TcdB GH inh,FadD28 FP inh,PfHsp40 rescue
Cc1cc(C)c(C(=O)CN2C(=O)NC3(CCCCCC3)C2=O)cc1C,nt,5,-43,1,-2,52*
Cc1ccc(-c2ccccc2[C@H]2[C@@H](C#N)N(S(C)(=O)=O)[C@@H]2CO)cc1,nt,nt,nt,2,nt,nt
N#C/C(=C\c1cn(Cc2ccccc2F)c2ccccc12)C(=O)NCc1ccco1,nt,83*,-16,nt,-2,0
COCC#Cc1ccc2c(c1)O[C@@H](CN(C)C(=O)C1CCC1)[C@H](C)CN([C@@H](C)CO)S2(=O)=O,-3,nt,nt,0,nt,nt
CC1CCN(c2ccc(-c3cccs3)nn2)CC1,0,13,80*,0,-4,-6
COc1cc(SC)ccc1C(=O)Nc1ccc(C)cc1,nt,18,-67,3,-4,147*
C[C@@H]1CN([C@@H](C)CO)S(=O)(=O)c2ccc(-c3ccccc3)cc2O[C@@H]1CN(C)S(C)(=O)=O,0,nt,nt,0,nt,nt
Cc1nc(-c2ccccn2)nc(SCC(=O)c2ccc(F)cc2)c1Cl,nt,-4,-14,12*,-2,0
COc1ccc(CN2C[C@@H](C)[C@H](OC)CN(C)C(=O)c3ccc(NC(C)=O)cc3OC[C@H]2C)cc1,nt,nt,nt,-7,nt,nt
Cc1onc(-c2c(F)cccc2Cl)c1C(=O)Nc1nnc(C(F)(F)F)s1,2,2,-12,16*,-3,-2
CCN1[C@@H]2Cn3c(ccc(-c4cccc(F)c4)c3=O)[C@H]1[C@@H](C(=O)NCCCN(C)C)[C@@H]2CO,-2,nt,nt,-5,nt,nt
CCN(CCCNc1cc2c(c(N)c1S(=O)(=O)O)C(=O)c1ccccc1C2=O)c1ccccc1,-1,9,nt,2,29*,nt
N#CC1=C(N)OC2=C(CN(Cc3ccccc3)C/C2=C\c2cccnc2)C1c1cccnc1 (stereo not given),26,9,-26,nt,-1,0
CCC(=O)Nc1ccc2c(c1)OC[C@H](C)N(Cc1nccs1)C[C@@H](C)[C@@H](OC)CN(C)C2=O,0,nt,nt,0,nt,nt
CCCNC(=O)C[C@@H]1CC[C@H]2[C@H](COc3ccc(NC(=O)c4cc(F)cc(F)c4)cc3C(=O)N2C)O1,2,nt,nt,nt,nt,nt
Cc1ccc(C)c(-c2cc(C(=O)NNC(=S)NCC(C)C)c3ccccc3n2)c1,nt,-1,-20,-1,-3,82*
Cc1ccc(-c2nc3ccccc3c(=O)n2O)cc1,-1,4,-20,0,1,132*
Cc1cc(C(=O)COC(=O)Cc2n[nH]c(=O)c3ccccc23)c(C)n1-c1cccc(C(F)(F)F)c1,1,67*,-9,nt,-5,96*
CC(C)NC(=O)N[C@@H]1C=C[C@@H](CC(=O)O)O[C@H]1CO,3,nt,nt,0,nt,nt
CCCNC(=O)N1C[C@@H]2[C@H](c3ccccc31)[C@H](CO)N2Cc1cc(F)ccc1F,-1,nt,nt,-1,nt,nt
CCOC(=O)C1=Nc2cccc3c(O)ccc1c23,nt,nt,nt,0,nt,nt
CN(C)C(CNC(=O)c1cccc(S(=O)(=O)Nc2ccccc2Cl)c1)c1ccccc1 (stereo not given),3,3,-13,2,-2,1
COC(=O)C[C@@H]1C[C@H]2c3cc(NC(=O)c4cccnc4)ccc3O[C@H]2[C@@H](CO)O1,18,nt,nt,5,nt,nt
Cc1nc2c(Br)c3nc(C(F)(F)F)[nH]c3c(Br)c2[nH]1,-2,9,-12,nt,0,3
COc1cccc(C(C)=C2SC(=S)NC2=O)c1,nt,1,6,2,-8,83*
SMILES,BioA inh,Yp Topo-I inh,PrP UTR inh,TcdB GH inh,FadD28 FP inh,PfHsp40 rescue
Fc1ccccc1Nc1n[nH]c(=S)s1,nt,4,-16,10*,-1,-1
O=C(N/N=C/c1sc2ccccc2c1O)c1ccccc1,-6,-4,-34,nt,-1,-2
Cc1noc(C)c1S(=O)(=O)Nc1ccc2c(c1)CC(=O)N([C@@H](C)CO)C[C@H](C)[C@@H](CN(C)S(=O)(=O)c1ccc(F)cc1)O2,1,nt,nt,2,nt,nt
C[C@H](O)C#Cc1ccc2c(c1)O[C@H](CN(C)C(=O)CC1CC1)[C@@H](C)CN([C@H](C)CO)S2(=O)=O,0,nt,nt,1,nt,nt
COc1ccc(NC(=O)c2cc3c(-c4ccc(OC)c(OC)c4)nn(C)c3s2)cc1OC,1,-8,-24,nt,26*,8
Cc1ccc(S(=O)(=O)NC23CC4CC(CC(C4)C2)C3)cc1,-1,20,12,1,-3,107*
Cc1ccc(OCC(O)CN2C(=O)NC(C)(C)C2=O)cc1 (stereo not given),0,-4,-13,nt,-2,53*
COc1ccc(S(=O)(=O)N(C)C[C@H]2Oc3c(NS(C)(=O)=O)cccc3C(=O)N([C@H](C)CO)C[C@H]2C)cc1,-1,nt,nt,-1,nt,nt
COc1ccc(C(=O)NNC(=O)c2cc(C)nc3ccccc23)cc1,-1,-3,-1,-2,-1,0
CCC(=O)c1cn(CC(=O)Nc2cccc(C)c2C)c2ccccc12,1,3,-21,14*,0,3
CCOC(=O)c1ccc(NC(=S)N(Cc2cccnc2)Cc2ccco2)cc1,2,8,-5,1,-3,389*
CNC(=O)C[C@@H]1CC[C@@H]2[C@H](COc3ccc(NS(=O)(=O)c4ccccc4C)cc3C(=O)N2C)O1,-1,nt,nt,15*,nt,nt
COc1cc(/C=N/NC(=Nc2ccc(C)cc2)c2nc3ccccc3s2)ccc1O,1,-1,77*,nt,-2,-1
CCCC(=O)Nc1cccc(S(=O)(=O)N(C)c2ccccc2)c1,1,4,-7,nt,-2,-1
CCCCCCSc1ccc([C@H]2N[C@@](CC(C)C)(C(=O)OC)[C@H]3C(=O)N(C)C(=O)[C@@H]23)cc1,0,29,-13,1,-1,47*
O=[N+]([O-])c1cc(Cl)cc(/C=N/NC(=S)Nc2ccc(S(=O)(=O)N3CCOCC3)cc2)c1O,5,-10,-15,2,18*,449*
COc1ccc(CN2[C@@H]3CN(C(=O)Nc4ccc(F)cc4)c4ccccc4[C@@H]3[C@@H]2CO)cc1,-2,nt,nt,0,nt,nt
O=c1c2ccccc2nc(-c2cccc(Cl)c2)n1O,nt,-4,7,nt,-1,236*
O=C(O)c1ccccc1NC(c1ccccc1)c1ccc(Cl)cc1 (stereo not given),nt,9,-7,-1,12*,9
Cc1ccc(/C=C/C(=O)c2ccccc2O)cc1,-1,-5,2,1,-1,0
O=c1c2ccccc2nc(-c2ccc([N+](=O)[O-])cc2)n1O,nt,-13,-12,1,-3,30*
O=C(NNC(=O)c1ccccc1OCc1ccc(F)cc1)c1ccccc1O,-1,4,21,2,-5,43*
CNC(=O)C[C@H]1CC[C@H]2[C@H](COc3ccc(NC(=O)c4cccc(OC)c4)cc3C(=O)N2C)O1,-5,nt,nt,-5,nt,nt
CC(C)(C)C1CCc2[nH]c3ccccc3c(=O)c2C1 (stereo not given),1,3,-29,nt,0,102*
C[C@H](CO)N1C[C@H](C)[C@@H](CN(C)Cc2ccncc2)Oc2ccc(NC(=O)CCN3CCOCC3)cc2CC1=O,0,nt,nt,0,nt,nt

# Screening data deposited in PubChem BioAssay by Broad Institute.
